Assay results as given in PubChem BioAssay AID504840 (Johns Hopkins Ion Channel Center, 2011).
Among all 1,500 compounds or so, about 890 (59%) were called active.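 How the source made its calls: active means inhibition of the choline-evoked signal at any tested dose together with a fitted dose-response curve; inactive means no inhibition at any dose or no curve.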 So high a share suggests a set chosen from earlier hits. Not all results are given here. Measured potencies and affinities stand elsewhere.

What follows are molecules tested against High affinity choline transporter 1 (Homo sapiens) (UniProt Q9GZV3) (assay: CHT inhibitors, dose response, cell-based, 5-point CRC, membrane potential dye (AID 504840;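 further: 0% = buffer-only response and 100% = EC90 choline response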)). Conditions: HEK293-CHT, choline-induced depolarization, CHT with LV-to-AA double alanine mutation; series mostly up to 37 µM; inhibition: at the top concentration.
Sequence of High affinity choline transporter 1 (Homo sapiens) (Q9GZV3 whole entry, looked up): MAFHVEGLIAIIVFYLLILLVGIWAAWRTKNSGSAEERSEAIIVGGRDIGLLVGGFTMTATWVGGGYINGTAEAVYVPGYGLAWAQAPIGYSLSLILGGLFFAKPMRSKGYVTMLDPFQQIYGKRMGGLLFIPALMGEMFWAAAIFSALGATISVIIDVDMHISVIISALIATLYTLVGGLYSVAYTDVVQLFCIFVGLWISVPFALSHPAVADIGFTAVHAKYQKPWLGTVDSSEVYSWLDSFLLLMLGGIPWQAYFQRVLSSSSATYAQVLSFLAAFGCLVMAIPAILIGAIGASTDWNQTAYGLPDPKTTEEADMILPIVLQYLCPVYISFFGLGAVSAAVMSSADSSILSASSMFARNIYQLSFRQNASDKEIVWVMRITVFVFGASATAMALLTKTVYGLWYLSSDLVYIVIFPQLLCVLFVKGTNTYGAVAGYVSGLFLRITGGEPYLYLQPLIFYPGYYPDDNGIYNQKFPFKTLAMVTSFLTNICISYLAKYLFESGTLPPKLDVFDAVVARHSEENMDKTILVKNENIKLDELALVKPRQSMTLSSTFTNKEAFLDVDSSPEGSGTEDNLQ

inhibition, inactive:
OCC1OC(n2cnc3c(NC4CCCCC4)ncnc32)C(O)C1O (stereo not drawn) 46.6%
CC(=O)c1ccc(Nc2nc(NCCO)nc(OC(C(F)(F)F)C(F)(F)F)n2)cc1 23.8%
CC1CCN(CCCNC(=O)CN2C(=O)CSc3ccc(S(=O)(=O)N4CCCCC4)cc32)CC1 53.7%
CCCCN(C)CCNC(=O)CN1C(=O)CSc2ccc(S(=O)(=O)N3CCCC3)cc21 52.2%
Cc1ccc(-c2csc3ncnc(N4CCN(C)CC4)c23)cc1C 53.4%
Cc1ccc(-c2csc3ncnc(-n4cnc5ccccc54)c23)cc1 85%
Cc1ccc(-c2csc3ncnc(-n4nnc5ccccc54)c23)cc1 57.5%
O=C(O)CCN1C(=O)CC(N2C(=O)/C(=C/c3ccc(Cl)cc3)SC2=S)C1=O (stereo not drawn) 49.9%
COc1ccc(-c2csc3ncnc(NCCCO)c23)cc1 52.9%
CCCNC(=O)N1CCCC(C(=O)c2cccc(Cl)c2)C1 (stereo not drawn) 6.87%
Cc1cc(O)ccc1NS(=O)(=O)c1ccc2c3c(cccc13)C(=O)N2 38.9%
CCOC(=O)Cc1csc(N/C(=N/S(=O)(=O)c2ccc(F)cc2F)c2ccccc2)n1 11%
CC1Cc2ccccc2N1C(=O)COC(=O)c1ccc(O)cc1 (stereo not drawn) 24.7%
CC[C@H](CO)Nc1nc(Nc2cccc(Cl)c2)c2ncn(C(C)C)c2n1 33.4%
COc1cc2c(cc1OC)/C(=C/C(=O)c1ccccc1F)NCC2 49.9%
CCCCCn1c(=O)c(F)cn(Cc2ccc(OC)c([N+](=O)[O-])c2)c1=O 58.7%
Cn1c(-c2ccccc2)cnc1SCc1nc2ccccc2c(=O)[nH]1 30.3%
N#Cc1ccccc1COC(=O)c1cccnc1N 41.7%
CC1=C(C(=O)NC(C)C)C2(CCC(C)CC2)OC1=O (stereo not drawn) -0.294%
COc1cc(C=O)ccc1OCCOCCOc1ccccc1Cl 22.1%
O=C1/C(=C/c2ccc(F)cc2)SC(=S)N1NS(=O)(=O)c1ccccc1 40.3%
COc1ccc(/C=C2/SC(=S)N(NS(=O)(=O)c3ccccc3)C2=O)cc1 41.8%
CCOc1ccc(/C=C2\SC(=S)N(NS(=O)(=O)c3ccc(C)cc3)C2=O)cc1OC 72.1%
Cc1ccc(C(=O)Nc2cccc(C(F)(F)F)c2)cc1NC(=O)c1csc(-c2ccncc2)n1 21.5%
Cc1ccc(NC(=O)COC(=O)CN2C(=O)COc3ccccc32)cc1 56.4%
CCOc1ncccc1C(=O)NCC1COc2ccccc2O1 (stereo not drawn) 15.3%
CC1(C)CC2CC(C)(CN2C(=O)CCCN2C(=O)c3ccccc3C2=O)C1 (stereo not drawn) 53.6%
Cc1c(CCC(=O)NCCCn2ccnc2)c(=O)oc2c(C)c3occ(C(C)(C)C)c3cc12 76.5%
O=C(O)c1ccc(N/N=C/c2cn(-c3ccccc3)nc2-c2cccs2)cc1 55.5%
CCOc1cccc(-c2nn(-c3ccccc3)cc2/C=C(/C#N)C(=O)NCCCn2ccnc2)c1 28.6%
Cc1ccc2nc(-c3ccccc3)cc(C(=O)NCCCn3ccnc3)c2c1 63%
COc1ccc(/C(O)=C2/C(=O)C(=O)N(c3ccccn3)C2c2cccc(Cl)c2)cc1 (stereo not drawn) 37.6%
O=C(NC1CC1)C1=C[C@H](c2csc3ccccc23)C[C@H](OCc2ccc(CO)cc2)O1 -0.201%
O=C(Nc1ccc(OCc2ccccc2)cc1)Nc1ccccc1C(=O)NCCCN1CCOCC1 37.1%
O=C(Nc1ccccc1C(=O)NCCCn1ccnc1)c1ccc(Cl)cc1Cl 53.8%
CSc1ccccc1C(=O)NCCS(=O)(=O)N1CCN(c2ccc(F)cc2)CC1 53.1%
C=CCn1c(SC2CCOC2=O)nc2scc(C3CC3)c2c1=O (stereo not drawn) 51%
CN(C)CCOC(=O)Cc1ccc(Cl)cc1 22.7%
COc1ccc(OCC(=O)NC(=S)Nc2ccccc2F)cc1 12.5%
CN(Cc1ccccc1)C(=O)COC(=O)COc1ccc(C#N)cc1 44.2%
Cc1sc2nc(SCCN(C)C)n(-c3ccccc3)c(=O)c2c1-c1ccc(F)cc1 57.2%
CCCCOc1cccc(C(=O)NNC(=S)NC2CCCCC2)c1 49%
Oc1ccc(Oc2ncc(Cl)cc2Cl)cc1 41.6%
CC(C)Cc1csc(NC(=O)c2ccc(Br)cc2)c1C(=O)O 35.9%
CSCCC(NC(=O)c1ccccc1)C(=O)Nc1ccc(C)cc1 (stereo not drawn) -7.83%
O=C(C[n+]1cccc2ccccc21)c1ccc(Cl)cc1 31.1%
CC(C)c1c(C(=O)N/N=C/c2cccc(OCc3ccc(F)cc3)c2)nnn1-c1nonc1N 4.16%
CCCOP(=O)(c1ccc(N(C)C)cc1)C(O)c1ccc(Br)cc1 (stereo not drawn) -9.68%
O=C(NNS(=O)(=O)c1ccc([N+](=O)[O-])cc1)c1ccc2ccccc2c1O 36.4%
CCN1CCN(CC(=O)Nc2ccc(S(=O)(=O)N3C(C)CCCC3C)cc2)CC1 (stereo not drawn) 76.4%
O=C(CCN1C(=O)/C(=C\c2cccc(Br)c2)SC1=S)NCCCN1CCOCC1 41.5%
S=c1nc(-c2ccco2)[nH][nH]1 44.5%
O=C(NC(=S)NNC(=O)[C@H]1C[C@@H]1c1ccccc1)c1cccc(F)c1 57.1%
CCN1CCN(c2cc(C)c3cc(NC(=S)N4CCC5(CC4)OCCO5)ccc3n2)CC1 61%
Cc1csc2c(N3CCN(C(=S)Nc4ccc(C(F)(F)F)cc4)CC3)ncnc12 36.7%
CCCN1CCN(C(=S)Nc2ccc3nc(N4CCN(CC)CC4)cc(C)c3c2)CC1 71.7%
O=c1c2c(C(F)(F)F)cc(C(F)(F)F)nc2[nH]n1-c1ccccc1 54.5%
CCN(CC)CCCN(C(=O)c1ccc(OC)cc1)c1nc(-c2ccc(OC)cc2)cs1 41.3%
CCCCCc1cc(=O)oc2c(C(CCN(CC)CC)c3cc(OC)c(OC)c(OC)c3)c(OC)cc(OC)c12 (stereo not drawn) 36.1%
CSC(SC)=C(C#N)C(=O)c1ccccc1 94.9%
COc1cccc(C(=O)NN/C(C)=C/C(=O)C(F)(F)C(F)(F)C(F)(F)F)c1 43.2%
O=C1ON=C(c2ccccc2)/C1=C/c1ccco1 58.5%
CCc1ccc(S(=O)(=O)c2n[nH]n3c2nc(=O)c2ccccc23)cc1 40%
C/C(Cl)=C\Cn1c(O)c(N=O)c2ccccc21 51.9%
CC(NS(=O)(=O)OCC(Cl)(Cl)Cl)c1ccc(Br)cc1 (stereo not drawn) 41.1%
O=C1CCN(CCc2ccccc2)CCN1CCSc1ccccc1 41.9%
COc1ccc(S(=O)(=O)N2CCN(CCc3ccccc3)CC2)c(OC)c1 50.7%
O=S(=O)(c1ccc(F)c(F)c1)N1CCN(CCc2ccccc2)CC1 48.3%
